SMILES strings stand for the structures. Activity calls are given as the source filed them.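 How the source made its calls, unless noted: active means compound that reduces growth-factor-driven endothelial tube area in a mixed cell culture, no cutoff stated; inactive means the rest.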

Assay [1] can be described thus: stimulators of nuclear beta-catenin in C2C12, primary screen, imaging, WNT3A-conditioned medium, mouse C2C12, NPC library (AID 1117326; in the data active means nuclear beta-catenin stimulation mostly above about 4.2%, no sharp cut-off; inactive means mostly below about 10%; further: reference of the scale not given here). The settings on record: stronger effect = higher value.
Assay [2] can be described thus: stimulators of insulin release from INS-1E, primary screen, cell-based, 5 mM glucose, NPC library (AID 1117329;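 active means compound raises insulin release from rat beta cells at 5 mM glucose, no numeric limit stated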; further: reference of the scale not given here). The settings on record: rat INS-1E insulin secretion, at 10 µM, stronger effect = higher value.
Assay [3] in a line: growth inhibition of GSK3B-pretreated HCT116 cells – cell-based, CellTiter-Glo, 0.2 to 20 µM (AID 1117336;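 active means compounds lowering colon cancer cell viability after pretreatment blocking the GSK3B kinase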). The settings on record: HCT116 viability after GSK3B inhibitor, at 20 µM, stronger effect = higher value. For orientation: ATP-based viability assays read luminescence as a measure of living cells.
Assay [4] is described as follows: inhibition of endothelial tube formation, primary screen, imaging, VEGF stimulated, CD31 staining, tube area, NPC library (AID 1117340). The settings on record: VEGF-stimulated ADSC/ECFC co-culture, at 10 µM, stronger effect = higher value.
Assay [5] in a line: glucagon-like peptide 1 release enhancers, primary assay, NCI-H716 cell line, NPC library (AID 1117341;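 active means compound raises GLP1 secretion from the human gut endocrine cells, with no numeric limit stated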; further: reference of the scale not given here). The note with it: NCI-H716 cells, at 10 µM, stronger effect = higher value.
A short description of assay [6]: HCT116 colon cancer cell growth inhibition, primary screen, CellTiter-Glo luminescence, NPC library (AID 1117342;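 active means compounds that lower survival of HCT116 colon cancer cells in the luminescence readout, no numeric limit stated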). The settings on record: at 20 µM (top of the series).
Assay [7] can be described thus: CellTiter-Glo luminescent readout of SW480 viability loss, NPC library primary (AID 1117343;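 active means compounds that lower viability of the colon cancer cells in the luminescence readout, with no numeric limit stated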). The note with it: CellTiter-Glo luminescence; at 20 µM (top of the series).
Assay [8] is described as follows: decreased DLD-1 cellular survival, CellTiter-Glo luminescent readout, NPC compound collection, primary HTS (AID 1117346;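 active means compounds that lower survival of DLD-1 colon cancer cells in the luminescence readout, no cutoff given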). The note with it: DLD-1 viability, CellTiter-Glo luminescence; at 20 µM (top of the series).

As for `CCCCCCCCCCCCCCCC[n+]1ccccc1`, the nuclear beta-catenin stimulation in assay [1] (at 10 µM) was -2.9% (inactive); in assay [1] (stimulation, at 2 µM) it was 5.4%. The insulin secretion stimulation in assay [2] is 46% (active). The viability decrease in assay [3] is 56% (active). In assay [4], the tube area decrease is 104% (active). Moreover, the GLP1 secretion stimulation in assay [5] is 72.8% (active). In addition, the inhibition of viability in assay [6] was 112% (active). Also, the viability decrease (inhibition) is 112% (active) in assay [7] and 60.9% (active) in assay [8].
Consider `O=C(Nc1ccc(Br)cc1)c1cc(Br)c(Br)s1`, for which the nuclear beta-catenin stimulation was 24.1% (inactive) in assay [1] (at 10 µM) and -0.1% in assay [1] (stimulation, at 2 µM). Moreover, in assay [2], the insulin secretion stimulation is 3.5% (inactive). The viability decrease in assay [3] is 99.8% (active). The tube area decrease in assay [4] was 108% (active). In addition, the GLP1 secretion stimulation in assay [5] was -2% (inactive). For the same molecule, the inhibition of viability in assay [6] was 99.7% (active). Moreover, the viability decrease (inhibition) in assay [7] and in assay [8] was 102% (active) each time.
On to `CCCCCCCCCCCCCCCCN`, for which the nuclear beta-catenin stimulation in assay [1] (at 10 µM) was 1.3% (inactive); in assay [1] (stimulation, at 2 µM), 1.3%. For the same molecule, in assay [2], the insulin secretion stimulation is -2.4% (inactive). In addition, in assay [3], the viability decrease was 5% (inactive). In addition, the tube area decrease in assay [4] was 6.5% (inactive). In assay [5], the GLP1 secretion stimulation was 0.9% (inactive). Also, the inhibition of viability in assay [6] was 5.9% (inactive). In addition, the viability decrease (inhibition) in assay [7] is 4.5% (inactive); in assay [8], -6.6% (inactive).
With `Nc1nc(=O)n([C@@H]2O[C@H](CO)[C@@H](O)[C@@H]2F)cc1I`, the nuclear beta-catenin stimulation in assay [1] (at 10 µM) was 8% (inactive); in assay [1] (stimulation, at 2 µM) it was 1.8%. For the same molecule, in assay [2], the insulin secretion stimulation is 0.8% (inactive). Besides, in assay [3], the viability decrease is 2.9% (inactive). Further, in assay [4], the tube area decrease was 74% (active). In assay [5], the GLP1 secretion stimulation was -3.9% (inactive). Also, the inhibition of viability in assay [6] was 23.7% (inactive). Further, the results for the viability decrease (inhibition) in assay [7] and in assay [8] were 32.2% (inactive) and 23.1% (inactive), respectively.
Regarding `O=C(CCOCCOCCOCCOCCC(=O)Nc1c(I)cc(I)c(C(=O)O)c1I)Nc1c(I)cc(I)c(C(=O)O)c1I`, the nuclear beta-catenin stimulation in assay [1] (at 10 µM) is -0.1% (inactive); in assay [1] (stimulation, at 2 µM), -1.6%. For the same molecule, in assay [2], the insulin secretion stimulation is 0.1% (inactive). Further, the viability decrease in assay [3] was -4.7% (inactive). Also, the tube area decrease in assay [4] is -12% (inactive). Moreover, the GLP1 secretion stimulation in assay [5] was 0.3% (inactive). Besides, in assay [6], the inhibition of viability is -2.1% (inactive). The results for the viability decrease (inhibition) in assay [7] and in assay [8] were -14.8% (inactive) and -2.6% (inactive), respectively.
As to `COc1ccc(S(=O)(=O)Nc2nnc(CC(C)C)s2)cc1`, the nuclear beta-catenin stimulation in assay [1] (at 10 µM) is -0.3% (inactive); in assay [1] (stimulation, at 2 µM) it was -0.5%. The insulin secretion stimulation in assay [2] is 5.1% (inactive). Further, in assay [3], the viability decrease is -9.2% (inactive). The tube area decrease in assay [4] was -5.8% (inactive). In assay [5], the GLP1 secretion stimulation was -1.9% (inactive). Besides, the inhibition of viability in assay [6] is -18.3% (inactive). Also, the viability decrease (inhibition) in assay [7] is 13.7% (inactive); in assay [8], -19.8% (inactive).
With `CCCCOC(=O)CC(CC(=O)OCCCC)(OC(C)=O)C(=O)OCCCC`, the nuclear beta-catenin stimulation was -0.3% (inactive) in assay [1] (at 10 µM) and 0.1% in assay [1] (stimulation, at 2 µM). In addition, in assay [2], the insulin secretion stimulation was 6.2% (inactive). In assay [3], the viability decrease is 30.4% (inactive). Moreover, in assay [4], the tube area decrease is 2.1% (inactive). In assay [5], the GLP1 secretion stimulation was 0.1% (inactive). In assay [6], the inhibition of viability is 25.9% (inactive). Besides, the figures for the viability decrease (inhibition) in assay [7] and in assay [8] were 62.1% (active) and 26.9% (inactive), respectively.
Take `O=C(O)CNC(=O)c1ccccc1I`: the nuclear beta-catenin stimulation is -0.5% (inactive) in assay [1] (at 10 µM) and 1.7% in assay [1] (stimulation, at 2 µM). Besides, the insulin secretion stimulation in assay [2] is 0.3% (inactive). In addition, the viability decrease in assay [3] is 16% (inactive). The tube area decrease in assay [4] was 5.3% (inactive). The GLP1 secretion stimulation in assay [5] was 0.7% (inactive). Moreover, the inhibition of viability in assay [6] is 4.1% (inactive). In addition, the viability decrease (inhibition) in assay [7] is 10.4% (inactive); in assay [8] it was -17.7% (inactive).
For the molecule `O=P(O)(O)OCC(O)CO` (stereo not drawn), the nuclear beta-catenin stimulation in assay [1] (at 10 µM) was 0.5% (inactive); in assay [1] (stimulation, at 2 µM), 0.5%. The insulin secretion stimulation in assay [2] was -2.1% (inactive). The viability decrease in assay [3] was 4.35% (inactive). Besides, the tube area decrease in assay [4] was -14.2% (inactive). The GLP1 secretion stimulation in assay [5] was 0.6% (inactive). For the same molecule, in assay [6], the inhibition of viability was 9.3% (inactive). Besides, the results for the viability decrease (inhibition) in assay [7] and in assay [8] were 23.1% (inactive) and 18.2% (inactive), respectively.
Take `O=C(O)c1cc(=O)c2c3nc4ccccc4oc-3cc(=O)c2[nH]1`: the nuclear beta-catenin stimulation in assay [1] (at 10 µM) is -0.4% (inactive); in assay [1] (stimulation, at 2 µM), -0.7%. Moreover, the insulin secretion stimulation in assay [2] was -0.1% (inactive). Also, in assay [3], the viability decrease is 10.4% (inactive). Further, the tube area decrease in assay [4] was 16.6% (inactive). Also, the GLP1 secretion stimulation in assay [5] is -7.4% (inactive). In addition, the inhibition of viability in assay [6] was -31.1% (inactive). The results for the viability decrease (inhibition) in assay [7] and in assay [8] were 17.8% (inactive) and -15.6% (inactive), respectively.
As to `O=C(C1CCCCC1)N1CC(=O)N2CCCc3ccccc3C2C1` (stereo not drawn), the nuclear beta-catenin stimulation in assay [1] (at 10 µM) is 1.4% (inactive); in assay [1] (stimulation, at 2 µM) it was 2.7%. In assay [2], the insulin secretion stimulation is 0.6% (inactive). Also, the viability decrease in assay [3] is 6.6% (inactive). In addition, the tube area decrease in assay [4] is 12.9% (inactive). For the same molecule, the GLP1 secretion stimulation in assay [5] was 5.2% (inactive). For the same molecule, in assay [6], the inhibition of viability was -9.2% (inactive). The viability decrease (inhibition) in assay [7] was -250% (inactive); in assay [8], -3.1% (inactive).
In the case of `Clc1ccccc1-c1nc(-c2ccncc2)no1`, the nuclear beta-catenin stimulation was -0.3% (inactive) in assay [1] (at 10 µM) and 0.5% in assay [1] (stimulation, at 2 µM). The insulin secretion stimulation in assay [2] is -2.3% (inactive). Further, in assay [3], the viability decrease was 3.6% (inactive). Moreover, the tube area decrease in assay [4] is 23.5% (inactive). Moreover, the GLP1 secretion stimulation in assay [5] was -2.9% (inactive). Also, the inhibition of viability in assay [6] was 18.1% (inactive). Further, the figures for the viability decrease (inhibition) in assay [7] and in assay [8] were 8.4% (inactive) and -2.9% (inactive), respectively.
As to `COc1cc(O)cc(O)c1`, the nuclear beta-catenin stimulation in assay [1] (at 10 µM) was 1.6% (inactive); in assay [1] (stimulation, at 2 µM), -0.2%. Further, the insulin secretion stimulation in assay [2] is 4.5% (inactive). In assay [3], the viability decrease is -4.6% (inactive). Further, the tube area decrease in assay [4] is 10.6% (inactive). The GLP1 secretion stimulation in assay [5] is -9.8% (inactive). Further, the inhibition of viability in assay [6] was 7.93% (inactive). The viability decrease (inhibition) in assay [7] is 4% (inactive); in assay [8], -9.1% (inactive).
Take `CN(C)c1cc(NC(=O)CNC(C)(C)C)c(O)c2c1C[C@@H]1C[C@H]3[C@H](N(C)C)C(=O)C(C(N)=O)=C(O)[C@@]3(O)C(=O)C1=C2O`: the nuclear beta-catenin stimulation in assay [1] (at 10 µM) is -0.8% (inactive); in assay [1] (stimulation, at 2 µM), -1.4%. The insulin secretion stimulation in assay [2] is -0.5% (inactive). The viability decrease in assay [3] is 70% (active). Besides, the tube area decrease in assay [4] is -8.6% (inactive). Moreover, in assay [5], the GLP1 secretion stimulation was 3.4% (inactive). Besides, the inhibition of viability in assay [6] was 59.6% (active). Besides, the viability decrease (inhibition) was 72% (active) in assay [7] and 58.1% (active) in assay [8].
In the case of `O=C(O)C(Cc1cc(I)c(O)c(I)c1)c1ccccc1` (stereo not drawn), the nuclear beta-catenin stimulation was 1.5% (inactive) in assay [1] (at 10 µM) and 0.8% in assay [1] (stimulation, at 2 µM). Also, in assay [2], the insulin secretion stimulation is -0.6% (inactive). In addition, in assay [3], the viability decrease was 36.8% (inactive). Also, the tube area decrease in assay [4] is -29.6% (inactive). Moreover, the GLP1 secretion stimulation in assay [5] is -0.7% (inactive). For the same molecule, in assay [6], the inhibition of viability was 40.4% (inactive). Further, the viability decrease (inhibition) in assay [7] is 50.4% (active); in assay [8], 14.4% (inactive).
Take `COC[C@@H](c1ccc(C(F)(F)F)cc1)N1CCN(C2(C)CCN(C(=O)c3c(C)ncnc3C)CC2)C[C@H]1C`: the nuclear beta-catenin stimulation in assay [1] (at 10 µM) is 2.4% (inactive); in assay [1] (stimulation, at 2 µM), 2.3%. Moreover, the insulin secretion stimulation in assay [2] is 2.8% (inactive). In assay [3], the viability decrease was -44.2% (inactive). The tube area decrease in assay [4] is 32% (inactive). Moreover, the GLP1 secretion stimulation in assay [5] is 3.1% (inactive). Also, the inhibition of viability in assay [6] was 11.1% (inactive). Further, the viability decrease (inhibition) was -3% (inactive) in assay [7] and 3.5% (inactive) in assay [8].
With `CN(CC1(C)CCCO1)S(=O)(=O)c1ccc(Cl)c(S(N)(=O)=O)c1` (stereo not drawn), the nuclear beta-catenin stimulation is -0.8% (inactive) in assay [1] (at 10 µM) and -1.9% in assay [1] (stimulation, at 2 µM). Also, the insulin secretion stimulation in assay [2] is 2% (inactive). Besides, the viability decrease in assay [3] is -0.1% (inactive). In addition, in assay [4], the tube area decrease is -8.9% (inactive). For the same molecule, the GLP1 secretion stimulation in assay [5] was 2.8% (inactive). Further, the inhibition of viability in assay [6] is 12.4% (inactive). Further, the viability decrease (inhibition) is -9.7% (inactive) in assay [7] and 2.2% (inactive) in assay [8].

The record behind these values is PubChem BioAssay.
